# From publication PMC7819943, “Rice protein-binding microarrays: a tool to detect cis-acting elements near promoter regions in rice”
# Over roughly 68,000 sequences, “fluorescence intensity (a.u.)” has its median near 9,100; the highest 2% begin near 16,000. What follows is part of a selection rich in the highest values, with near analogues and random picks from the rest.
# Target: OsWRKY34 (Oryza sativa, UniProt Q0JBA9 1-250)
# Experiment: protein-binding microarray (RPBM); PBS, 2% BSA, 51.3 ng/ul salmon testes DNA, 50 uM zinc acetate, 200 nM TF, 25 C, 1 h; high values mean tight binding
# Conditions: protein: recombinant; tags: N-terminal polyhistidine and DsRed monomer fusion (pET32a); label: CyDye5-dUTP incorporated in the synthesized complementary strand; 3' TTTTT single-stranded linker to array surface; dsDNA, one strand shown
# In short: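 Ni–NTA purification followed expression in E. coli BL21-CodonPlus of transcription factors fused N-terminally to a polyhistidine tag and DsRed. At 200 nM in PBS with 2% BSA, salmon testes DNA and 50 µM zinc acetate, the protein was incubated for 1 h at 25 °C with a custom Agilent array that had been primer-extended with Cy5-dUTP and blocked with 2% BSA. After washing, the array was read on an Axon 4000B scanner. The binding signal is per-feature fluorescence intensity in arbitrary units.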
# Sequence of OsWRKY34 (Q0JBA9 entry or part of it): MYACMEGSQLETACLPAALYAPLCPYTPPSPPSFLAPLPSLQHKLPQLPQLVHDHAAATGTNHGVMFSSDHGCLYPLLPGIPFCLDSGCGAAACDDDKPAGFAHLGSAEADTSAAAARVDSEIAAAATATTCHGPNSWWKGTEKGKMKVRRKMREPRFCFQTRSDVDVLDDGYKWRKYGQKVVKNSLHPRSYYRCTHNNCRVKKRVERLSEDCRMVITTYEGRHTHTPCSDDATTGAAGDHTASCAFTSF
row,Sequence,binding signal
1,CGGCCCAAGCTTCATTGACAAATTGTCTTGAATTTGTACACGGAGTCACCTAGTGCAG,8510 fluorescence intensity (a.u.)
2,GTCTCTTCTCTTCTCTCGTGCAAGGCCGGCAGTGTACCGTCGGAGTCACCTAGTGCAG,9270 fluorescence intensity (a.u.)
3,CGCCAACTCAACGCTGAAGCCGCTGCCTCACCATCTCGTCCGGAGTCACCTAGTGCAG,8780 fluorescence intensity (a.u.)
4,GTGTGTGCCTCCTTTTCTCTTCTTCAGTTTTCAACTCAAACGGAGTCACCTAGTGCAG,9440 fluorescence intensity (a.u.)
5,GCCGCGCCCGCGTCACCACCGCTACCGCCCGCGCGTCCCTCGGAGTCACCTAGTGCAG,8940 fluorescence intensity (a.u.)
6,TGTTAACTTTTTAGTACGTGTTTGACTATTCGTTTTATTCCGGAGTCACCTAGTGCAG,12800 fluorescence intensity (a.u.)
7,CAGACCTGGAGGTTGTTGCCCTTGATGTGCGCCCAGATGACGGAGTCACCTAGTGCAG,8470 fluorescence intensity (a.u.)
8,AAAATTCTTGGTCTTCTTGGTCTCGGTTAGTTCGGTTCGACGGAGTCACCTAGTGCAG,8110 fluorescence intensity (a.u.)
9,TTTTTTCTGTAAGGTGTCATATTTCTTCAATTGATGGATACGGAGTCACCTAGTGCAG,8340 fluorescence intensity (a.u.)
10,TCAAAATGTTTAACGCCGTTGACTTTTTAGCACATTTTTGCGGAGTCACCTAGTGCAG,33000 fluorescence intensity (a.u.)
11,GTTCTCGTCGTTCGTGTTCTTCTGCTTCGGTTTCGTGGTGCGGAGTCACCTAGTGCAG,11900 fluorescence intensity (a.u.)
12,TGCTCTCTCTCGTGTGGTCTGGTCCGCGCGCTCGTGTATACGGAGTCACCTAGTGCAG,9150 fluorescence intensity (a.u.)
13,GAAAAATTGTCCCTTTTTATTTGGGAGGGGAGGGAGGAGGCGGAGTCACCTAGTGCAG,17100 fluorescence intensity (a.u.)
14,CTGACCACCAACAGGGTCACTGTCGCGTTTGCTCGATACTCGGAGTCACCTAGTGCAG,9920 fluorescence intensity (a.u.)
15,TTCAAAATGTTTGATACCGTTGACTTTTTAGCACATTTTGCGGAGTCACCTAGTGCAG,29400 fluorescence intensity (a.u.)
16,CCCTCTATAAATGGTTCCTATCACAACCACAAACACCACACGGAGTCACCTAGTGCAG,8240 fluorescence intensity (a.u.)
17,CCGTTGACTTTTTAGTACGTGTTTGACCATTCGTCTTATTCGGAGTCACCTAGTGCAG,32300 ± 947 fluorescence intensity (a.u.)
18,CGCCCCTCCCCTTTGGCGCCGCCGCGCCTGCGTTGACCCTCGGAGTCACCTAGTGCAG,8230 fluorescence intensity (a.u.)
19,ATCGCCATATAGGCGCCACGTGGAACGAAGACTCGGTCAACGGAGTCACCTAGTGCAG,9350 fluorescence intensity (a.u.)
20,GGAGGGTGGGGTAGGAGAGGATGCGGCGGGCGCCATGGCTCGGAGTCACCTAGTGCAG,8590 fluorescence intensity (a.u.)
21,TTGCCTTGCCAGTCAGTGCTCGAGTTCGTCTCGCTCTCCGCGGAGTCACCTAGTGCAG,8730 fluorescence intensity (a.u.)

row,Sequence,binding signal
1,GTATCGCCAAGGAGGAGAGGGGAGAGGGGTGGAAGAGGAACGGAGTCACCTAGTGCAG,11900 fluorescence intensity (a.u.)
2,GAGGTGTGTGTTCGTAGAGATGAGTGCGTGCGCGTTGTGACGGAGTCACCTAGTGCAG,9140 fluorescence intensity (a.u.)
3,TGATTTATGAATTATGATTACTAATACTGTTTTTTGTCCTCGGAGTCACCTAGTGCAG,8780 fluorescence intensity (a.u.)
4,ATGGTGGGCTGTGGGTGCATGGTTTTGCTGGTCGCACCCACGGAGTCACCTAGTGCAG,11100 fluorescence intensity (a.u.)
5,CAACCTCTCCGGGGCGGGGCTGGCCGGCGAGCTGGCGGCGCGGAGTCACCTAGTGCAG,9150 fluorescence intensity (a.u.)
6,CATATTATAAATCATTTGACTTTTTTCATATTCAAAATTTCGGAGTCACCTAGTGCAG,9090 fluorescence intensity (a.u.)
7,CCCATCACCACTCTGCCCACATCCCGGCGTCGCTTCGTGTCGGAGTCACCTAGTGCAG,9120 fluorescence intensity (a.u.)
8,TGACTTTTTCTCACATGTTTGACCATTCGTCTTATTCAAACGGAGTCACCTAGTGCAG,10900 ± 914 fluorescence intensity (a.u.)
9,ACAGCCTATATACACTACTCACTCCGTCTCAGAATATAAGCGGAGTCACCTAGTGCAG,8900 fluorescence intensity (a.u.)
10,ACGCCGTTGACTTTTTTAAACATGTTTGACTGTTCGTCTTCGGAGTCACCTAGTGCAG,38200 fluorescence intensity (a.u.)
11,CACACACACCCTGTCGAGCGAATATGCATGTCTTCTCAAGCGGAGTCACCTAGTGCAG,8960 fluorescence intensity (a.u.)
12,CCTCCGTTTCTATATATTTAATATTGTTGACTTTTTAGCACGGAGTCACCTAGTGCAG,12000 fluorescence intensity (a.u.)
13,CTTTCTTCTGTGTGGTGGGTTTTAGCCGGTTTCTCGCAATCGGAGTCACCTAGTGCAG,18400 fluorescence intensity (a.u.)
14,GTCATCCTCTCCATCCCCTCGTCGTCGTCCGCTCGCCTCTCGGAGTCACCTAGTGCAG,8250 fluorescence intensity (a.u.)
15,GGTGCGTGGGTGGTGGTCTTTTTCTTTTTCCTAGTTACGACGGAGTCACCTAGTGCAG,29400 fluorescence intensity (a.u.)
16,CGGGGCGGCTGGCTTGACGCGTCATCTTCCCCGCGAAAATCGGAGTCACCTAGTGCAG,14000 fluorescence intensity (a.u.)
17,TAAGGGATGGGATGGTTGGCTTGGATCGAGTATATTTCTTCGGAGTCACCTAGTGCAG,18900 fluorescence intensity (a.u.)
18,GCTTGGTCCATACCTTGTTTTCCTATCATCCACTGTCAATCGGAGTCACCTAGTGCAG,9390 fluorescence intensity (a.u.)
19,GTGTCATTCTCCTCACACGCCGGTCTCCATGAGCGAGTTTCGGAGTCACCTAGTGCAG,8110 fluorescence intensity (a.u.)
20,GGCCGCGGCGGTGCGACGAAGAGCGGCGTCGGACAAGGGCCGGAGTCACCTAGTGCAG,35900 fluorescence intensity (a.u.)
21,ACTTGTATTCTTCCTCGTCTTCCTCTTCTGTATTTCTGGTCGGAGTCACCTAGTGCAG,8140 fluorescence intensity (a.u.)
